# Only some compounds are listed: those with a hit (about 2.8% of all), similar ones and a draw of the others.
# BRCA1 expr up: qHTS Assay to Identify Small Molecule Activators of BRCA1 Expression; MCF7-BRCA1-FFLuc reporter, luminescence, 48 h; response scale: scaled: vehicle 0%, 10 µM genistein 100%; AID 624202, 2012; 1.1% of 380,000 active; Potency, µM (top dose mostly 46.1 µM), for inactives: top-dose activation, hits mostly activators; note: nearly all actives have a fitted effect of over 80% in size
#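 MCF7 cells carrying a BRCA1-firefly luciferase reporter (2000 cells/well, phenol-red free MEM) were attached for 2 h at 37 °C, then given compounds for 48 h. Luminescence was read 15 min after luciferase reagent; activity normalized to genistein (10 microM) and DMSO.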
# GLP1R inv ag: qHTS of GLP-1 Receptor Inverse Agonists (Inhibition Mode); Potency, µM (doses to about 38.3 µM), without a hit: at the top dose activity change, negative = inhibition, hits mostly inhibitors; HEK293 GLP-1R CRE-luciferase, luminescence, 24 h; GLP-1R form is constitutively active; Glucagon-like peptide 1 receptor (Homo sapiens), P43220; AID 624417, 2012; 1.6% of 410,000 active; note: % is set by controls: 0 for no effect and ±100 for the full control effect; nearly all actives have a fitted effect of over 55% in size
# Target sequence (P43220 whole entry, looked up): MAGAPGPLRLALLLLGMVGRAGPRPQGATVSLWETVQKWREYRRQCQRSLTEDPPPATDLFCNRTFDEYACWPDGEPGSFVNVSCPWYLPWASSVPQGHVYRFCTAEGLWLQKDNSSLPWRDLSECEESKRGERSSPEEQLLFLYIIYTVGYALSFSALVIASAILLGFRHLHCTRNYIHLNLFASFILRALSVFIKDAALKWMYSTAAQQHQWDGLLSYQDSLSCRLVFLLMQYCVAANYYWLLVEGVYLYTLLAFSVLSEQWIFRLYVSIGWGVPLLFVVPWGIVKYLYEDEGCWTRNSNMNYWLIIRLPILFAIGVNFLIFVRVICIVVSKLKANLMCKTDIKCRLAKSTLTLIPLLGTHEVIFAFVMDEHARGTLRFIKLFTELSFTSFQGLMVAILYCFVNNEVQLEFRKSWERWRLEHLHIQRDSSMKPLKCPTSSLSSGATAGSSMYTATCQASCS
#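 qHTS in 1536-well format: reporter HEK293 cells expressing constitutive GLP-1R activity in DMEM + 10% Nu serum, 24 hr with compounds at 37 deg C, luminescence read after 12 min with detection reagent.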
# GLP-1R agonist: qHTS of GLP-1 Receptor Agonists. Glucagon-like peptide 1 receptor (Homo sapiens), P43220. HEK293 GLP-1R CRE-luciferase, luminescence, 4-6 h; cells express a hypersensitive GLP-1R form. Potency, µM (doses to about 45.6 µM), inactives show at the highest dose activation, most hits filed as activators. 0.007% of 380,000 active; note: % of control where 0% means no effect
# GLP1R cytotox: qHTS of GLP-1 Receptor Inverse Agonists: Cytotox Screen | HEK293 cAMP-luciferase reporter cells, luminescence, 24 h | Potency, µM (series often up to 38.3 µM), for the others: at the top dose activity change, negative = inhibition, actives largely listed as inhibitors | 0.13% of 410,000 active | AID 624418, 2012;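 note: loss of luciferase light is scored as toxicity; % is set by controls: 0 for no effect and ±100 for the full control effect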
#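 Quantitative HTS format, 1536 wells, 200 cells/uL seeded. Compounds: 23 nL, 24 h, 37 °C. Detection: luciferase reagent, luminescence at 12 min RT; decreased signal taken as cytotoxic.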
# Mito fusion yeast: qHTS Assay for Small Molecule Inhibitors of Mitochondrial Division or Activators of Mitochondrial Fusion; S. cerevisiae fusion-defective mutant growth rescue, CellTiterGlo 48 h; Potency, µM (highest dose often 46.1 µM), inactives show top-dose growth rescue (activation), most hits filed as activators; 0.23% of 320,000 active; note: % of control where 0% means no effect; nearly all actives have a fitted effect of over 45% in size
#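 Temperature-sensitive fusion-defective S. cerevisiae (e.g. fzo1-1, mgm1-5) were grown with compound in YPEG medium (3% ethanol, 3% glycerol) for 48 hours at 37C. Growth rescue was measured as viability by CellTiterGlo luminescence after 10 minutes at ambient.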
# Active calls of the source: *; u = inconclusive; x = no result shown; ! = a repeat was not active; [ ] = remark or other dose. Calls come from the whole dose curve; as a rule, active = well fitted curve in the direction sought with a large enough effect; inconclusive = small, poorly fitted or top-dose-only effect, or another doubt; inactive = no such curve, though single readings can be large; an effect the other way counts as inactive or inconclusive. Potency is the fitted concentration of half-maximal effect.
SMILES,BRCA1 expr up,GLP1R inv ag,GLP-1R agonist,GLP1R cytotox,Mito fusion yeast
C/C(=N\NC(=O)c1sccc1C)c1ccncc1,u,18%,-4%,-3%,0%
NNC(=O)c1cc2c(ccc3ccccc32)o1,-13%,-16%,1%,15%,-6%
O=C(c1ccc(Br)cc1)c1coc2ccc(O)cc12,11µM*,9%,11%,-5%,x
Clc1ccc(CN2CCc3c([nH]c4ccccc34)C2)cc1Cl,-91%,4µM*,-10%,u,-5%
Cc1cccc(NC(=S)NCc2ccc(F)cc2)c1,-11%,u,4%,u,8%
COc1ccc([C@@H]2CC(=O)c3c(O)cc(O[C@H]4O[C@@H](CO[C@H]5O[C@@H](C)[C@@H](O)[C@@H](O)[C@@H]5O)[C@@H](O)[C@@H](O)[C@@H]4O)cc3O2)cc1O,x,x,-4%[19.8 µM],x,x
Cc1ccccc1CSc1ccc(-c2ccc3c(c2)OCO3)nn1,8.9µM*,u,11%,6%,19%
O=C(Nc1ccc2oc(-c3cccc4ccccc34)nc2c1)c1ncn[nH]1,2.2µM*,64%,-5%,-14%,10%
Cc1ccc(S(=O)(=O)N2c3ccccc3OCC2c2ccccc2)cc1 (centres undefined),-77%,u,-7%,1%,10%
CCCN(CC(=O)Nc1ccccc1C)CC(=O)Nc1ccc(Br)cc1F,-4%,10µM*,12%,-23%,-2%
Cn1c(N=Nc2ccccc2)nc2ccccc21,-73%,4.5µM*,-20%,10µM*,-22%
COc1ccc2[nH]c(-c3ccc(C)cc3)cc(=O)c2c1,-14%,3.2µM*,-4%,0%,-5%
O=C(NCc1ccc(F)cc1)C(c1ccccc1)c1ccccc1,1%,u,5%,-15%,0%
Cc1ccc(-n2c(C)c(C)c3c(NCCN(C)C)ncnc32)cc1,10%,10µM*,-3%,-2%,-10%
COc1cc(NC(=O)Nc2cccc(Cl)c2)c(OC)cc1NC(=O)CN1CCCCC1,-88%,3.2µM*,-15%,u,u
COc1ccc2oc(=O)c(-c3csc(-c4ccc(Br)cc4)n3)cc2c1,x,6%,x,-8%,x
N/C(=N\OC(=O)c1cccc2ccccc12)c1ccccn1,-11%,u,10%,4µM*,-6%
COc1cccc(/C(C)=N/NC(=O)c2ccc(N(C)C)cc2)c1,4.5µM*,-10%,2%,8%,0%
CCN1C(=O)C(CC(=O)NCCc2ccccc2)N(NC(=O)c2ccc(Br)cc2)C1=S (centres undefined),-28%,10µM*,-2%,-9%,x
CC(=O)C1CCCN(C(=O)c2ccc3oc(CCc4ccccc4)nc3c2)C1 (centres undefined),0%,u,2%,-1%,7%
CCOC(=O)CSC1=C(C#N)C(c2ccc(Cl)cc2)CC(=O)N1 (centres undefined),2%,8%,-2%,-7%,-1%
N#Cc1ccccc1NC(=O)CN(Cc1ccccc1)Cc1ccccc1,-42%,7.1µM*,10%,28%,-1%
O=C(c1nc(-c2ccc(Cl)cc2)n2c1CCCCC2)N1CCN(c2ccc(F)cc2)CC1,x,10µM*,x,-14%,x
Cn1c(N)c(C(=O)COC(=O)c2ccccc2C(=O)c2ccc(Cl)cc2)c(=O)n(C)c1=O,-41%,11µM*,14%,-21%,x
Cc1c(C=O)c2ccccc2n1CCOc1ccccc1F,-15%,u,13%,5%,3%
SMILES,BRCA1 expr up,GLP1R inv ag,GLP-1R agonist,GLP1R cytotox,Mito fusion yeast
C/C(=N\N=C1\NC(=O)C(CC(=O)Nc2ccc(C)c(Cl)c2)S1)C(C)(C)C (centres undefined),-46%,11µM*,9%,16%,5%
O=C(COc1ccc(Br)cc1Cl)NC(=O)NC1CCCC1,u,3.5µM*,12%,0%,9%
CC(C)(Oc1ccc(Cl)cc1)C(=O)N(Cc1ccccc1)c1ccccn1,-44%,10µM*,-2%,2%,8%
O=C(COc1ccc(Cl)cc1Cl)NC(=S)Nc1ccccc1C(=O)O,x,x,x,x,1%
Cc1noc(C)c1CSc1nc2ccccc2s1,-8%,-24%,28%,7%,7%
Cc1cccc(Nc2nc(N)nc(CCl)n2)c1C,-39%,5µM*,31%,-26%,-4%
CCC(C(=O)OCC(=O)Nc1cc(C)ccc1OC)c1ccccc1 (centres undefined),13%,10µM*,22%,-8%,10%
COc1cc(CCc2ccccc2)c(C(=O)O)c(O)c1CC=C(C)C,-20%,10µM*,-1%,-11%,x
CCN1C(=O)[C@H]2[C@@H](c3ccc(-c4cccc(Cl)c4)cc3)N[C@@](C)(C(=O)OC)[C@H]2C1=O,-39%,11µM*,7%,3%,22µM*
C=CCNC(=S)N1CCN(c2ncc(C(F)(F)F)cc2Cl)CC1,-26%,8.9µM*,18%,-10%,-1%
CCOCC(=O)Nc1nc2ccc(OCC)cc2s1,u,12%,2%,3%,-8%
CC(=O)Nc1ccc2c(c1)CCCN2C(=O)c1ccccc1,-3%,-14%,16%,-22%,0%
CC1(C)C(=O)Nc2ccccc2N1C(=O)CSc1nnc2c(Cl)cc(Cl)cn12,-4%,18%,-6%,80%,0%
Fc1ccccc1CSCc1nc2ccccc2[nH]1,5.6µM*,-10%,10%,3%,3%
CCOc1ccc(N(CC(=O)NCc2ccccc2)S(=O)(=O)c2ccc(C)cc2)cc1,-23%,-26%,7%,15%,-10%
CCn1c2ccccc2c2cc(NC(=O)N3CCOCC3)ccc21,11µM*,u,8%,-8%,0%
Cc1ccc(Cl)cc1N1CCN(C(CC(C)C)c2nnnn2CC2CCCO2)CC1 (centres undefined),-15%,-3%,-18%,-1%,1%
CCCn1cc(S(=O)(=O)c2cccc(Cl)c2)c(=O)c2cc(F)c(N3CCN(CC)CC3)cc21,x,11%,x,6%,x
COc1cc(NC(=O)/C=C/c2ccccc2[N+](=O)[O-])cc(OC)c1,-1%,5%,19%,-20%,u
CN(C)CCCNc1ncnc2scc(-c3ccccc3)c12,17%,11µM*,-4%,0%,-5%

# Screening data: PubChem BioAssay, National Center for Advancing Translational Sciences (NCATS)
